ATG4B inh = ATG4B (human) cysteine protease inhibition | ATG4B cleavage of LC3-PLA2, NBD-HPC fluorescence, 1 h | inhibition, % at 8.33 µM | AID 504462 | Q9Y4P1 | actives 0.51% (n = 340,000)
PKA-R2B activ = PKA-R2B complex activation; PKA-R2B holoenzyme dissociation, Cy5-IP20 fluorescence polarization; R2B truncated from residue 108, S112A mutant; 0% DMSO only, 100% 113 µM cGMP; activation, % at 11.4 µM; actives 0.079% (n = 340,000); AID 504700;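 active = activation above a cutoff set at the mean over all compounds plus 3 SD, cut at about 18% in these data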;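 note: higher means more holoenzyme dissociation and a rise in polarization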
VLA-4 inh = inhibition in a human VLA-4 binding assay; P13612; VLA-4 expressing cells, ligand binding flow cytometry; inhibition, % (about 7 µM as worked out from the volumes in the protocol); actives 0.2% (n = 330,000); AID 2557; in the data active = inhibition above about 50%
PKA-R1A activ = PKA-R1A complex activation. P00514+P68181. PKA-R1A dissociation, Cy5-IP20 fluorescence polarization; scaled: DMSO 0%, 113 µM cGMP 100%. activation, % at 11.4 µM. actives 0.083% (n = 340,000). AID 504707;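 active = percent activation above the mean of all tested compounds plus 3 SD, cut at about 19% in these data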;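 note: higher means more PKAc released from R1A so a rise in polarization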
NRP1-CendR mod = modulators of CendR peptide binding to human neuropilin-1; FAM-RPARPAR peptide binding to NRP-1, fluorescence polarization; inhibition, % at 25 µM; actives 0.85% (n = 360,000); O14786; AID 602438;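 active = inhibition or corrected inhibition above about 18%, plus a signal ratio from 0.5 to 1.5, limit read from the data, passing the limit was not always enough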
VLA-4 mod pick = human VLA-4 allosteric modulation in cherry picked compounds; shares compounds with VLA-4 inh; U937 cells, HUTS-21 LIBS mAb binding, flow cytometry; LDV ligand present at threefold Kd; inhibition, % at 6.7 µM; actives 2% (n = 1,300)
A number is an active result; . = inactive; / = not tested or not shown. An excerpt weighted towards active compounds, which were near 1.6% of everything screened. Cut-off read from the data, not from the text of the source, unless noted: active = inhibition above about 40%; inactive = the rest.

SMILES	ATG4B inh	PKA-R2B activ	VLA-4 inh	PKA-R1A activ	NRP1-CendR mod	VLA-4 mod pick
Cc1ccnc(SCC(=O)N2CCC(C(N)=O)CC2)n1	.	.	50.7	.	.	.
Cc1ccc(-c2nn3c(C)nnc3c3ccccc23)cc1S(=O)(=O)NCCO	.	.	.	.	.	.
Cc1cccc(NC(=O)C2CCN(C(=O)c3ccc(F)cc3)CC2)n1	.	.	.	.	.	.
CCOC(=O)N1CCN(C(=O)c2cccc(NC3=NC4CS(=O)(=O)CC4S3)c2)CC1 (stereo not drawn)	.	.	.	.	.	.
CC1CCCN(S(=O)(=O)c2cc3c4c(c2)CCN4C(=O)CC3)C1 (stereo not drawn)	.	.	.	.	.	/
CCOc1ccc(C2C(C(=O)Nc3ccc(F)cc3)=C(C)Nc3nc(CCCO)nn32)cc1 (stereo not drawn)	.	.	.	.	.	/
Cc1onc(-c2c(Cl)cccc2Cl)c1C(=O)NCCCN1CCOCC1	.	.	.	.	.	/
CC(=O)Oc1ccc(/C=N/NC2=NS(=O)(=O)c3ccccc32)cc1	.	.	.	.	.	/
CCCCCN1C(=O)Cn2c(nc3ccccc3c2=O)C1C (stereo not drawn)	.	.	.	.	.	.
COCCN(Cc1cc2cc3c(cc2nc1Cl)OCO3)C(=O)Nc1ccc(OC)cc1	.	.	53.8	.	.	.
COc1cccc(OC)c1C(=O)Nc1c(C)n(C)n(-c2ccccc2)c1=O	.	.	.	.	.	.
COC(=O)C1=C(NC(=O)COc2ccc3ccccc3c2)CCS1	.	.	.	.	.	.
COc1ccc(S(=O)(=O)N2CCOCC2)cc1NC(=O)CN1CCCc2ccccc21	.	.	.	.	.	/
O=S(=O)(c1ccc2ccccc2c1)N1CCN(c2ccc(O)cc2)CC1	.	.	.	.	.	/
O=C(CC[C@H]1O[C@@H](n2cnc3c(NC(=O)c4ccccc4)ncnc32)[C@H](O)[C@@H]1O)NCc1cccc2ccccc12	/	/	/	/	.	/
CN(C)S(=O)(=O)c1cccc(NC(=O)c2cc(-c3cccs3)nn2-c2ccccc2)c1	.	.	.	.	.	.
c1cncc(-c2nc(N3CCOCC3)c3c4c(sc3n2)CCC4)c1	.	.	.	.	.	/
COc1cc2c(cc1OC)C(c1ccc(OC)c(OC)c1OC)CC(=O)N2 (stereo not drawn)	.	.	.	.	.	.
CCCCCOC(=O)CC(C(=O)OCCCCC)N1CCCCC1 (stereo not drawn)	.	.	.	.	.	/
Cc1cccc(NC(=O)CSCC(=O)N(C)CCOc2ccc(Cl)cc2)c1	.	.	51.9	.	.	.
CCC(=O)c1cn(CC(=O)Nc2cccc(OC)c2)c2ccccc12	.	.	.	.	.	.
CC(=O)Oc1c(C)cc(Cl)cc1C(=O)Nc1ccc([N+](=O)[O-])cc1Cl	.	.	.	.	.	/
COc1ccc(NC(=O)CCC(=O)N2CCC(c3ccccc3)=N2)cc1S(=O)(=O)N1CCCCC1	.	.	/	.	.	/
CCC(=O)c1cn(CC(=O)Nc2ccc(C)cc2C)c2ccccc12	.	.	.	.	.	.
Cc1ccc(-c2nn3c(C)nnc3c3ccccc23)cc1S(=O)(=O)NCc1ccco1	.	.	.	.	.	.
SMILES	ATG4B inh	PKA-R2B activ	VLA-4 inh	PKA-R1A activ	NRP1-CendR mod	VLA-4 mod pick
CC(C)[C@H](NC(=O)OCc1ccccc1)C(=O)NCc1ccccc1	.	.	.	.	.	.
N/C(Cn1cncn1)=N\NC(=O)C(=O)Nc1cccc(C(F)(F)F)c1	.	.	.	.	.	/
C=C(C)[C@@H]1C2=CC(C(=O)OC)=C(C[C@H](C(=C)C)[C@H]3O[C@H]3C3=C[C@H]1OC3=O)O2	/	/	/	/	.	/
COCC(=O)NCc1ccc2c(c1)OCO2	.	.	52.6	.	.	.
CCCCNC(=O)C1C(c2ccc(OC)cc2)=Nc2ccccc2N1C(=O)c1ccc2ncccc2c1 (stereo not drawn)	/	/	/	/	.	/
C=CCNC(=S)N1CCC(C(=O)c2ccc(F)cc2)CC1	.	.	.	.	.	/
C/C(=N\Nc1ccc([N+](=O)[O-])cc1[N+](=O)[O-])c1cccnc1	.	.	.	.	.	.
CNc1nc(C)nc(-n2nc(C)cc2C)n1	.	.	.	.	.	.
CCOc1ccc(C2=Nn3c(nnc3-c3ccccc3OC)SC2)cc1	.	.	.	.	.	/
CCc1nc2c(OCc3ccc(C(F)(F)F)cc3)cccn2c1N(C)C(=O)C1CC1	/	/	/	/	.	/
CC1(C(=O)Nc2ccccc2)CCN1C(=O)C1(c2ccccc2)CC1 (stereo not drawn)	/	/	/	/	.	/
O=C(CCN1C(=O)C2C3C=CC(C3)C2C1=O)NCCN1CCCc2ccccc21 (stereo not drawn)	.	.	.	.	.	/
O=c1c2[nH]c3ccc(Br)cc3c2ncn1CCCn1ccnc1	.	.	.	.	.	.
O=[N+]([O-])c1ccccc1-c1ccc(/C=N/n2cnnc2)o1	.	.	.	.	.	/
FC(F)(F)c1cnc(COc2cc(Cl)cc(Cl)c2)c(Cl)c1	.	.	.	.	.	/
O=C(COC(=O)c1c(F)cccc1Cl)NC1CCCC1	.	.	.	.	.	/
Cc1ccc(-c2cc(C(=O)Nc3c(C)n(C)n(-c4ccccc4)c3=O)[nH]n2)c(O)c1	.	.	.	.	.	.
Cc1cccc(C(=O)OCC(=O)N(C)c2ccccc2)c1C	.	.	.	.	.	.
CCC1=NN(C(=O)c2ccc(C)cc2)C(O)(c2ccc(Br)cc2)C1 (stereo not drawn)	.	.	.	.	.	/
CCOc1ccc(N2C(=O)CSC2=S)cc1	.	.	.	.	.	/
CC(=O)c1ccccc1NS(=O)(=O)c1c(C)nn(-c2ccccc2)c1C	.	.	.	.	.	/
Cc1ccc(-c2nn3c(C)nnc3c3ccccc23)cc1S(=O)(=O)N1CCN(CCO)CC1	.	.	.	.	.	.
COc1ccc(C2c3ccc4ccccc4c3Oc3ncn(CCCN(C)C)c(=N)c32)cc1 (stereo not drawn)	.	.	.	.	.	.
CN(C)c1cccc(NC(=O)c2ccco2)c1	.	.	.	.	.	/
Cc1cccc(C)c1NC(=O)Cn1cc(C=O)c2ccccc21	.	.	.	.	.	.
COc1ccc(NC(=O)Nc2ccc(F)cc2)cn1	.	.	.	.	.	.
COc1cc2c(cc1OC)C(c1cccc(OC)c1OC)CC(=O)N2 (stereo not drawn)	.	.	.	.	.	/
CCN(C[C@H]1N[C@@](Cc2ccccc2)(C(=O)OC)[C@H]2C(=O)N(Cc3ccccc3)C(=O)[C@@H]12)S(=O)(=O)c1ccc(C(C)(C)C)cc1	.	.	.	.	.	.

High-throughput results deposited in PubChem BioAssay by several laboratories.
